Measured values from PubChem BioAssay (NCATS).
Results filed as inconclusive are left out. Active and inactive are the calls of the source. Unless noted, calls come from the whole dose curve; as a rule, active = well fitted curve in the direction sought with a large enough effect; inconclusive = small, poorly fitted or top-dose-only effect, or another doubt; inactive = no such curve, though single readings can be large; an effect the other way counts as inactive or inconclusive.

Assays:
[1] = target: Lysosomal acid glucosylceramidase (Homo sapiens) (UniProt P04062); test: Glucocerebrosidase-p2 (AID 348; in the data active = potency below about 10 µM; note: potency is the fitted concentration of half-maximal effect); settings: purified GBA, blue fluorogenic substrate, 40 min
Lysosomal acid glucosylceramidase (Homo sapiens), sequence (P04062 whole entry, looked up): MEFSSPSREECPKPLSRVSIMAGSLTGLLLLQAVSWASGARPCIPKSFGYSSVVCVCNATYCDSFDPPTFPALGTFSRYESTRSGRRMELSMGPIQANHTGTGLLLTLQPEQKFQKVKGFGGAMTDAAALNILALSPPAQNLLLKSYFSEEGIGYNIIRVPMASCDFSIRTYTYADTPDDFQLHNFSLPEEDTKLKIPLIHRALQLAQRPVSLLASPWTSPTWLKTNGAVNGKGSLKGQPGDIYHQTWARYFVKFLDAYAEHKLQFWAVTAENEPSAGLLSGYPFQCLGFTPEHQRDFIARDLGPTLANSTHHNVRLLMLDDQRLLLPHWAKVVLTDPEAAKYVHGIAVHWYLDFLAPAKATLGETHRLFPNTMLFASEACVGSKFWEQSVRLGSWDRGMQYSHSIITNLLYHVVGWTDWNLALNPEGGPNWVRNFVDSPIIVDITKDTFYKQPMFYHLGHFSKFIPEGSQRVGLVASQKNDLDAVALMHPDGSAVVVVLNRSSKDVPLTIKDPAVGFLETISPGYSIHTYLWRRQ
How it was run: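 Compounds titrated from 0.6 nM upwards against 0.2 nM enzyme in pH 5.9 citric acid/KH2PO4, taurocholate, tween-20; blue fluorogenic substrate 80 uM, 40 min room temperature, stopped and read Ex 365/Em 440 for AC50.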

[2] = AP1 Signaling Pathway (AID 357; active = well fitted curve in either direction with a large enough effect, not every such curve was filed as active;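 note: ME-180 reporter cells stimulated with EGF at its EC50 level; % is set by controls: 0 for no effect and ±100 for the full control effect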); settings: ME-180 AP-1-bla reporter, EGF-induced, beta-lactamase ratio, 5 h; at 7.69 µM (top of the series) unless noted
How it was run: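 Read-out was the 460nm/530nm emission ratio (excitation 405nm) after CCF4 loading for 2.5 hours at room temperature. Cells carried an AP-1-driven beta-lactamase reporter, were stimulated with EC50 EGF plus compound for 5 hours, and AC50 values came from titrations.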

[3] = Stat Signaling Pathway (AID 446; active = well fitted curve in either direction with a large enough effect, not every such curve was filed as active;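 note: ME-180 cervical cancer cells given 40 pM IL-6 alongside compound; SIE-controlled beta-lactamase reporter measured as 460/530 nm FRET emission ratio; % is set by controls: 0 for no effect and ±100 for the full control effect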); settings: ME-180 (cervical carcinoma) SIE beta-lactamase reporter, IL-6 stimulated, 5 h; at 7.69 µM (top of the series) unless noted
How it was run: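 IL-6/STAT signaling read in ME-180 cells via an SIE beta-lactamase reporter. Stimulus was 40 pM IL-6 (its AC50) for 5 hrs, so both activation and inhibition register.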

[4] = target: Glucocorticoid receptor (Homo sapiens) (UniProt P04150); test: GR-EFC Redistribution (AID 451; calls by dose curve; note: potency is the fitted concentration of half-maximal effect); settings: CHO-K1 GR-EFC translocation, beta-gal luminescence, 2 h
Glucocorticoid receptor (Homo sapiens), sequence (P04150 whole entry, looked up, the tested form may be a part): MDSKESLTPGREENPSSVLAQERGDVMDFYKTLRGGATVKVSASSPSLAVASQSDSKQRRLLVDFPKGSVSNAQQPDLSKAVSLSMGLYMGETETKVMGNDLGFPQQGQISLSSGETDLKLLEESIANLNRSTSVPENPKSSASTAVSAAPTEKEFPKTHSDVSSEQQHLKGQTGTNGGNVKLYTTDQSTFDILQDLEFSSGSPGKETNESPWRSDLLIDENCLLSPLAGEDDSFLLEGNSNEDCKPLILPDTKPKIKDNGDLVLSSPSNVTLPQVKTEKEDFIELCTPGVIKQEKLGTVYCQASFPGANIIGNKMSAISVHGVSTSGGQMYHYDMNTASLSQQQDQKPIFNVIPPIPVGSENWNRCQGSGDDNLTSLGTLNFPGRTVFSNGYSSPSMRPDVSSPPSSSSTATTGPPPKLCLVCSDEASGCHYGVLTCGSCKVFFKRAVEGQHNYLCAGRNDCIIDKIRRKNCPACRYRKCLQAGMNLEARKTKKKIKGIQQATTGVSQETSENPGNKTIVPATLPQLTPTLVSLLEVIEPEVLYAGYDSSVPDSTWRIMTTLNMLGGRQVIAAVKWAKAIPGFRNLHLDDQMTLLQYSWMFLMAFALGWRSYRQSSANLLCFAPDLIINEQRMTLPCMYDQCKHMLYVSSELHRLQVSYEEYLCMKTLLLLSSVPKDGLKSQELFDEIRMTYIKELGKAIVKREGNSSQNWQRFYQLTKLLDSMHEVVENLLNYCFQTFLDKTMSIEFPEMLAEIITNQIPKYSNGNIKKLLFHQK
How it was run: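 Translocation of GR-ED fusion to nuclear EA restores b-gal, read by luminescence after 1 h room-temperature detection. Engineered CHO-K1 biosensor cells, 1,000/well, exposed 2 h at 37 C to titrations up to 46 uM final.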

[5] = target: 3',5'-cyclic-AMP phosphodiesterase 4B (Homo sapiens) (UniProt Q07343); test: qHTS Assay for Inhibitors of PDE-IV (AID 607; active = well fitted activation curve with a large enough effect in the main read-out, with a control signal flat, not every such curve was filed as active; note: % of control where 0% means no effect); settings: HEK293 ACTOne CNG channel cells, membrane potential fluorescence; series mostly up to 22.9 µM
3',5'-cyclic-AMP phosphodiesterase 4B (Homo sapiens), sequence (Q07343 whole entry, looked up): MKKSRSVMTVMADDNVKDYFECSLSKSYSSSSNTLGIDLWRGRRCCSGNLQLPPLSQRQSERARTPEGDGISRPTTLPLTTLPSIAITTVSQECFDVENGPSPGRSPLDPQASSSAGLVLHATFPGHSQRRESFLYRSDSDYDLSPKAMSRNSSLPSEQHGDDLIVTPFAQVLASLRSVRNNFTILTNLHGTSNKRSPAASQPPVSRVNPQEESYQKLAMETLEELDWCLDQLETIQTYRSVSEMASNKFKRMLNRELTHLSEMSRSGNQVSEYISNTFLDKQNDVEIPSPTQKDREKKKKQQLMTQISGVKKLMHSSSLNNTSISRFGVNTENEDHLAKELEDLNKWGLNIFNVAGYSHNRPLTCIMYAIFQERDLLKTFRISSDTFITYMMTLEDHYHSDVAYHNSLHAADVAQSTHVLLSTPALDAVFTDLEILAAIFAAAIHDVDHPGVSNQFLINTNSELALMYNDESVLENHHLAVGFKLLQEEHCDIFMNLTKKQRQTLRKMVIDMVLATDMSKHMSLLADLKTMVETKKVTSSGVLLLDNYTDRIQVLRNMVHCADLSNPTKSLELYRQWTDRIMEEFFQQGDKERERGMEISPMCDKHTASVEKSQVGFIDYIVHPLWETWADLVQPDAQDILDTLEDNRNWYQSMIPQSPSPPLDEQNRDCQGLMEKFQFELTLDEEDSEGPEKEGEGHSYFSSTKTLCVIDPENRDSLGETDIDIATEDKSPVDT
How it was run: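 Live HEK293 cells with a modified cyclic nucleotide-gated (CNG) channel report intracellular cAMP via membrane-potential dye fluorescence (ex 535/em 590 nm). Endogenous PDE-IV was targeted. Compounds were tested at up to 22.9 uM final; RO 20-1724 100 uM served as control.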

[6] = qHTS Assay for Lipid Storage Modulators (AID 1519; calls by dose curve); settings: Drosophila S3 cells, BODIPY lipid droplet/cell ratio, laser cytometry, cells loaded with oleic acid; for activity change, negative = inhibition: at 57.5 µM (top of the series)
How it was run: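 Cells seeded at 5,000 per well were treated with compounds over a concentration series and loaded with oleic acid (400 uM, as added). Lipid droplet fluorescence (488 nm excitation, 500-530 nm channel) was read by laser-scanning cytometry and normalized to 20 uM Triacsin C.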

[7] = Primary qHTS for small molecule stabilizers of the endoplasmic reticulum resident proteome: Secreted ER Calcium Modulated Protein (SERCaMP) assay (AID 1508630); settings: SH-SY5Y GLuc-SERCaMP (Gaussia luciferase released on ER calcium loss) secretion, thapsigargin, luminescence; series mostly up to 38.4 µM; note: % is set by controls: 0 for no effect and ±100 for the full control effect
How it was run: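 GLuc-SERCaMP-expressing SH-SY5Y cells, pretreated 16 h with compound, are challenged with thapsigargin to empty ER calcium stores; after 4 h, coelenterazine is added directly to the medium and luminescence is imaged.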

[8] = target: Rap guanine nucleotide exchange factor 3 (Homo sapiens) (UniProt O95398); test: Confirmatory qHTS for agonist of cAMP-regulated guanine nucleotide exchange factor 3 (EPAC1) (AID 1645881); settings: EPAC1 Rap1B BODIPY-GDP exchange fluorescence, 100% = cAMP control response; series mostly up to 154 µM;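 note: EPAC1 catalysed release of BODIPY-GDP from Rap1B seen as fluorescence loss; nearly all actives have a fitted effect of over 75% in size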
[9] = target: Rap guanine nucleotide exchange factor 4 (Homo sapiens) (UniProt Q8WZA2); test: Confirmatory qHTS for agonist of cAMP-regulated guanine nucleotide exchange factor 4 (EPAC2) (AID 1645884); settings: EPAC2 GEF activity, Rap1B-BODIPY-GDP fluorescence, percent relative to cAMP agonist control; series mostly up to 154 µM;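 note: nucleotide exchange releases bodipy-GDP from Rap1 and this lowers its fluorescence; % is set by controls: 0 for no effect and ±100 for the full control effect; nearly all actives have a fitted effect of over 65% in size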
Rap guanine nucleotide exchange factor 4 (Homo sapiens), sequence (Q8WZA2 whole entry, looked up): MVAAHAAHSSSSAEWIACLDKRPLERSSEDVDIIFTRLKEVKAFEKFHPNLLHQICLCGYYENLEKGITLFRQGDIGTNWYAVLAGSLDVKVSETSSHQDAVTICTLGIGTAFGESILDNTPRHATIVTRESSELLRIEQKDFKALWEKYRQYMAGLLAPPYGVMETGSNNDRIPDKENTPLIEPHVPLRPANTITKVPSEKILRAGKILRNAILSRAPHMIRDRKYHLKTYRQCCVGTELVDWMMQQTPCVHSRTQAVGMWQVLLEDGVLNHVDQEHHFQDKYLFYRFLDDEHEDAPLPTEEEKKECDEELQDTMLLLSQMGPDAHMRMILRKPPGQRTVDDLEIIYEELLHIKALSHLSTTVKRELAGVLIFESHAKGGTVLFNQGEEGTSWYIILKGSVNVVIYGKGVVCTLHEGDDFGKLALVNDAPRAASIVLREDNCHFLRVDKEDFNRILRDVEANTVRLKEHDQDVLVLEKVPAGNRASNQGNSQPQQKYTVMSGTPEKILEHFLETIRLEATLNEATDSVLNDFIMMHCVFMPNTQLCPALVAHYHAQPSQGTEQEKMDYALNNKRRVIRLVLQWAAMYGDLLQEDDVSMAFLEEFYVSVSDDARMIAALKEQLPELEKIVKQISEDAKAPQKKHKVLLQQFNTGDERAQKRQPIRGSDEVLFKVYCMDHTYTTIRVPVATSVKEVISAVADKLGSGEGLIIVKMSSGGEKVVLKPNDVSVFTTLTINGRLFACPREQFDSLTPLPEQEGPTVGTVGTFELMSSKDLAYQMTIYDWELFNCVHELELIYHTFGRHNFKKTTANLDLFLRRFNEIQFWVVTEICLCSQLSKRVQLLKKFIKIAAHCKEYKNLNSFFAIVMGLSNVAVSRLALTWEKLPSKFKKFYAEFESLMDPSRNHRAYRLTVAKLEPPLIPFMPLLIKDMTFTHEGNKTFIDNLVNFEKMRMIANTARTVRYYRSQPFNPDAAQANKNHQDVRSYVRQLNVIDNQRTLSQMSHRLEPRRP

[10] = target: Rap guanine nucleotide exchange factor 4 (Homo sapiens) (UniProt Q8WZA2); test: Confirmatory qHTS for antagonist of cAMP-regulated guanine nucleotide exchange factor 4 (EPAC2) (AID 1645885); settings: EPAC2 Rap1B-BODIPY-GDP exchange fluorescence, biochemical; series mostly up to 114 µM; note: % is set by controls: 0 for no effect and ±100 for the full control effect; nearly all actives have a fitted effect of over 25% in size
[11] = target: Cytochrome P450 1A2 (Homo sapiens) (UniProt P05177); test: p450-cyp1a2 (AID 410; calls by dose curve; note: potency is the fitted concentration of half-maximal effect); settings: recombinant CYP1A2, luciferin-ME demethylation, luminescence; series mostly up to 57 µM
Cytochrome P450 1A2 (Homo sapiens), sequence (P05177 whole entry, looked up): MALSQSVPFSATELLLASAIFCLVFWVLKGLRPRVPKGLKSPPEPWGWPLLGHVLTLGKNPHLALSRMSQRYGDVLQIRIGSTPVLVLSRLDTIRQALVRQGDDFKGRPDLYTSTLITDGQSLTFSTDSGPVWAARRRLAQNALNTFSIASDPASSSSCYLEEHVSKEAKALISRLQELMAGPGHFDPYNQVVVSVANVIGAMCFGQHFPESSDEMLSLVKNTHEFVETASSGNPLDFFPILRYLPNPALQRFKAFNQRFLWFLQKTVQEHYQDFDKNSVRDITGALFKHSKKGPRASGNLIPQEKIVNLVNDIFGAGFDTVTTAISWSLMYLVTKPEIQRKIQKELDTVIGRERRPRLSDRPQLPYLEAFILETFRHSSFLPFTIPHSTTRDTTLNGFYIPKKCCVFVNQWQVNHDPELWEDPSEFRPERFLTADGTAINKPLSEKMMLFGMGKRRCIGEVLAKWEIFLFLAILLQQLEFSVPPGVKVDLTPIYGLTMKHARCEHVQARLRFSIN
How it was run: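 Inhibition was calculated relative to 57 uM furafylline (full inhibition). The reaction used human CYP1A2 at 20nM with Luciferin-ME at its Km, 100uM, driven by an NADPH-regenerating system for 60 min at room temperature.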

[12] = NFAT Signaling Pathway (AID 444; active = well fitted curve in either direction with a large enough effect, not every such curve was filed as active;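 note: carbachol stimulus at about its EC50 of 1 µM final; % is set by controls: 0 for no effect and ±100 for the full control effect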); settings: Jurkat NFAT-bla M1, carbachol, beta-lactamase ratio, 5 h; at 7.69 µM (top of the series) unless noted
How it was run: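 Read-out: CCF4 FRET ratio (460 nm/530 nm) after 1 h RT dye loading, used for %activity and AC50 from titration series. Cells: Jurkat NFAT-β-lactamase/M1 line, treated with compound plus 1 uM carbachol for 5 h, 37 °C.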

[13] = target: Glucocorticoid receptor (Homo sapiens) (UniProt P04150); test: GR-GFP Redistribution (AID 450;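 active = compounds whose dose series gives a full or clear partial fitted curve of increased nuclear translocation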; note: potency is the fitted concentration of half-maximal effect); settings: U2OS GR-GFP nuclear translocation, laser cytometry, 2 h
[14] = target: Mitogen-activated protein kinase 10 (Mus musculus) (UniProt Q61831); test: JNK3 AlphaScreen Assay (AID 530; active = well fitted curve in either direction with a large enough effect, not every such curve was filed as active); settings: JNK3 lysate, c-Jun phosphorylation; series mostly up to 57.1 µM
How it was run: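 Room-temperature AlphaScreen kinase assay; pre-activated HepG2 lysate as JNK3 source, biotin-GST-cJun(1-79) substrate, 10 uM ATP, compound 15 min preincubation.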

[15] = target: Dual specificity protein kinase CLK4 (Homo sapiens) (UniProt Q9HAZ1); test: qHTS Assay for Inhibitors of CDC-like Kinase 4 (Kinase-Glo Assay) (AID 1770); settings: recombinant Clk4, Kinase-Glo ATP depletion luminescence; series mostly up to 66.7 µM; note: % is set by controls: 0 for no effect and ±100 for the full control effect; nearly all actives have a fitted effect of over 65% in size
Dual specificity protein kinase CLK4 (Homo sapiens), sequence (Q9HAZ1 whole entry, looked up): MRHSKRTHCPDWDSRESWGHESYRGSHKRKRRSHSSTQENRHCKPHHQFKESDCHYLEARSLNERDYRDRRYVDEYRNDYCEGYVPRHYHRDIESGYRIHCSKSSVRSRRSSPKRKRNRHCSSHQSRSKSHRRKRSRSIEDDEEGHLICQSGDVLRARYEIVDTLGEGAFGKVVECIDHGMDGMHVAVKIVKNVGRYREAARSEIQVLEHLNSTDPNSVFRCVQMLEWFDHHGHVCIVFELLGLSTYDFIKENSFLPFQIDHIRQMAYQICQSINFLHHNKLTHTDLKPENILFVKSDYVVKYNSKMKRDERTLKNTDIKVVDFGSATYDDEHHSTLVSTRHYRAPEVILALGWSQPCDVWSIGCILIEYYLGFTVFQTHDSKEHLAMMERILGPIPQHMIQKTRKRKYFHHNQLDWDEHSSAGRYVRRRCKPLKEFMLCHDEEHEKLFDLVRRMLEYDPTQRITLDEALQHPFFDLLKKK
How it was run: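 Luminescent ATP-depletion read-out (Kinase-Glo) after 4.5 h room-temperature reaction of Clk4 (25 nM final) with RS peptide (100 uM) and ATP (1 uM), pH 7.5 Tris buffer with MgCl2 and DTT.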

[16] = target: Dual specificity protein kinase CLK4 (Homo sapiens) (UniProt Q9HAZ1); test: qHTS Assay for Inhibitors of CDC-like Kinase 4 (ADP-Glo Assay) (AID 1771); settings: recombinant CLK4, ADP-Glo luminescence; series mostly up to 80 µM; note: % is set by controls: 0 for no effect and ±100 for the full control effect; nearly all actives have a fitted effect of over 70% in size
How it was run: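 Kinase reaction: Clk4 at 25 nM, RS repeat peptide substrate at 100 uM, ATP at 1 uM, 1 hr, room temperature. Product ADP detected as luciferase signal via ADP-Glo.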

[17] = target: Dual specificity protein kinase CLK4 (Homo sapiens) (UniProt Q9HAZ1); test: qHTS Assay for Inhibitors of CDC-like Kinase 4 (ADP-FP Assay) (AID 1795); settings: Transcreener ADP fluorescence polarization; series mostly up to 50 µM;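 note: recombinant human CLK4 phosphorylating RS repeat peptide at 1 µM ATP; % is set by controls: 0 for no effect and ±100 for the full control effect; nearly all actives have a fitted effect of over 60% in size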
How it was run: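 Kinase activity was measured as ADP production using Transcreener orange tracer (4 nM) and ADP antibody (1 ug/mL) fluorescence polarization, with ADP calculated from a calibration curve. The 1 h reaction contained 6.25 nM Clk4, 1 uM ATP and 100 uM RS peptide at pH 7.5 with Mg2+.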

[18] = target: Ubiquitin carboxyl-terminal hydrolase 1 (Homo sapiens) (UniProt O94782); test: Inhibitors of USP1/UAF1: Pilot qHTS (AID 504865); settings: purified USP1/UAF1, Ub-rhodamine cleavage fluorescence; series mostly up to 54.9 µM;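 note: rhodamine fluorescence freed from ubiquitin-rhodamine substrate followed over time; top concentration of the series differs between compounds; % is set by controls: 0 for no effect and ±100 for the full control effect; nearly all actives have a fitted effect of over 35% in size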
Ubiquitin carboxyl-terminal hydrolase 1 (Homo sapiens), sequence (O94782 whole entry, looked up): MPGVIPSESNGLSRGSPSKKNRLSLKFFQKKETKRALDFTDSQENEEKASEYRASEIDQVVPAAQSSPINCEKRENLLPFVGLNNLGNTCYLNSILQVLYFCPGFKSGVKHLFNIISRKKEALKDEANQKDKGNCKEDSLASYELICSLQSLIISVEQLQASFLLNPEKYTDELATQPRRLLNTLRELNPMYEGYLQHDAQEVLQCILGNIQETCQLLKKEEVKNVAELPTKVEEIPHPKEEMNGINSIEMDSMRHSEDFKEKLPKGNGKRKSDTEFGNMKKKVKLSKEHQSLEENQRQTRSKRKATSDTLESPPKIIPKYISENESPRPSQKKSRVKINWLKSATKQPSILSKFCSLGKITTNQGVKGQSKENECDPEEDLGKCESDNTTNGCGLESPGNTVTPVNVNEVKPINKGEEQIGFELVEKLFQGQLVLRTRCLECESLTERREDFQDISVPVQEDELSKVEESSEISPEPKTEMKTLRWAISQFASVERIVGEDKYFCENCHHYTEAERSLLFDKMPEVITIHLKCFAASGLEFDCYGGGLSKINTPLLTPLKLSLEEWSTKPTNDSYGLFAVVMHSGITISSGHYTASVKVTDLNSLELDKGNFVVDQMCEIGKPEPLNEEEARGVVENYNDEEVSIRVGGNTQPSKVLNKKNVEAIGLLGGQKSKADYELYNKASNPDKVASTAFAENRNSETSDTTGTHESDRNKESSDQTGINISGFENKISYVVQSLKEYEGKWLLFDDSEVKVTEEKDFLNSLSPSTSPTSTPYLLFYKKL
How it was run: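 Deubiquitinase activity followed as kinetic rhodamine fluorescence release from 150 nM Ub-Rho. 1 nM USP1/UAF1 with compound, after 15 min room-temperature preincubation, in HEPES pH 7.8 buffer containing TCEP, EDTA, BSA and Tween-20.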

[19] = target: Cytochrome P450 3A4 (Homo sapiens) (UniProt P08684); test: qHTS Assay for Inhibitors and Substrates of Cytochrome P450 3A4 (AID 884); settings: recombinant CYP3A4, Luciferin-PPXE luminescence; series mostly up to 57.1 µM; note: % is set by controls: 0 for no effect and ±100 for the full control effect; nearly all actives have a fitted effect of over 50% in size
How it was run: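 20 nM human CYP3A4 with 25 uM Luciferin-PPXE (at KM) in 200 mM KPO4, preincubated 10 min with compound; NADPH regeneration started a 60 min RT reaction. Luciferin detected by luminescence, normalized to 57 uM ketoconazole as full inhibition.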

[20] = target: Cytochrome P450 3A4 (Homo sapiens) (UniProt P08684); test: qHTS Assay for Activators of Cytochrome P450 3A4 (AID 885); settings: recombinant CYP3A4, Luciferin-PPXE luminescence, 60 min; series mostly up to 57.1 µM; note: nearly all actives have a fitted effect of over 65% in size
How it was run: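 Quantitative HTS format: compounds preincubated with 20nM human CYP3A4 and Luciferin-PPXE substrate at KM, reaction started by NADPH regeneration, stopped after 60 min, luciferase luminescence read 20 min later.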

[21] = measured here: cell count channel max response
[22] = measured here: lipid channel max response

## Cc1noc(C)c1C(=O)N1CCC2(CCN(Cc3ccc(C#N)cc3)CC2)CC1
[1]
  Potency: > 11.4 µM (inactive)
[2]
  activity change, negative = inhibition: 22% (inactive)
[3]
  activity, negative = inhibition: 2.67% (inactive)
[4]
  Potency: > 46 µM (inactive)
[5]
  Potency: inactive
[6]
  activity change, negative = inhibition: -1.31% (inactive)
[6]; [21]
  max response: 9.89%
[6]; [22]
  max response: 10.9%
[7]
  Potency: inactive
[8]
  outcome: inactive
[9]
  outcome: inactive
[10]
  Potency: inactive

## N#CCCn1c(=O)cnc2cnc(Oc3ccccc3)nc21
[1]
  Potency: > 11.4 µM (inactive)
[2]
  activity change, negative = inhibition: -16.3% (inactive)
[11]
  Potency: 15.8 µM (active)
[12]
  activity change, negative = inhibition: 11.7% (inactive)
[3]
  activity, negative = inhibition: -2.6% (inactive)
[13]
  Potency: > 9.22 µM (inactive)
[4]
  Potency: > 46 µM (inactive)
[14]
  outcome: inactive
[6]
  activity change, negative = inhibition: 5.36% (inactive)
[6]; [21]
  max response: 9.06%
[6]; [22]
  max response: 13.1%
[15]
  Potency: inactive
[16]
  Potency: inactive
[17]
  Potency: inactive
[18]
  Potency: inactive
[7]
  Potency: inactive

## O=c1c(-c2ccccc2)nc2cnc(N3CCOCC3)nc2n1C1CC1
[1]
  Potency: > 11.4 µM (inactive)
[2]
  activity change, negative = inhibition: -9.27% (inactive)
[11]
  Potency: 3.16 µM (active)
[12]
  activity change, negative = inhibition: -1.33% (inactive)
[3]
  activity, negative = inhibition: -7.68% (inactive)
[13]
  Potency: > 9.22 µM (inactive)
[4]
  Potency: > 46 µM (inactive)
[14]
  outcome: inactive
[5]
  Potency: inactive
[6]
  activity change, negative = inhibition: -1.42% (inactive)
[6]; [21]
  max response: 1.76%
[6]; [22]
  max response: -1.06%
[15]
  Potency: inactive
[16]
  Potency: inactive
[17]
  Potency: inactive
[18]
  Potency: inactive
[7]
  Potency: inactive

## Cc1noc(C)c1-c1cc(NC2CCNCC2)ncn1
[1]
  Potency: > 11.4 µM (inactive)
[2]
  activity change, negative = inhibition: 8.23% (inactive)
[11]
  Potency: 0.126 µM (active)
[12]
  activity change, negative = inhibition: 8.17% (inactive)
[3]
  activity, negative = inhibition: 5.01% (inactive)
[13]
  Potency: > 46 µM (inactive)
[4]
  Potency: > 46 µM (inactive)
[14]
  outcome: inactive
[5]
  Potency: inactive
[19]
  Potency: inactive
[6]
  activity change, negative = inhibition: 3.45% (inactive)
[6]; [21]
  max response: -17.1%
[6]; [22]
  max response: -14.9%
[15]
  Potency: inactive
[16]
  Potency: inactive
[17]
  Potency: inactive
[18]
  Potency: inactive
[7]
  Potency: inactive

## NCCn1c(=O)c(CCc2ccccc2)nc2cncnc21
[1]
  Potency: > 11.4 µM (inactive)
[2]
  activity change, negative = inhibition: -1.99% (inactive)
[11]
  Potency: 12.6 µM (active)
[12]
  activity change, negative = inhibition: -4.68% (inactive)
[3]
  activity, negative = inhibition: -4.77% (inactive)
[13]
  Potency: > 9.22 µM (inactive)
[4]
  Potency: > 46 µM (inactive)
[14]
  outcome: inactive
[5]
  Potency: inactive
[20]
  Potency: inactive
[6]
  activity change, negative = inhibition: 4.81% (inactive)
[6]; [21]
  max response: 26.7%
[6]; [22]
  max response: 29.9%
[15]
  Potency: inactive
[16]
  Potency: inactive
[17]
  Potency: inactive
[18]
  Potency: inactive
[7]
  Potency: inactive

## COCCn1c(=O)c(-c2cccc(C#N)c2)nc2cnc(N(C)C)nc21
[1]
  Potency: > 11.4 µM (inactive)
[2]
  activity change, negative = inhibition: -1.01% (inactive)
[11]
  Potency: 2 µM (active)
[12]
  activity change, negative = inhibition: -2.05% (inactive)
[3]
  activity, negative = inhibition: -10.5% (inactive)
[13]
  Potency: > 9.22 µM (inactive)
[4]
  Potency: > 46 µM (inactive)
[14]
  outcome: inactive
[5]
  Potency: inactive
[6]
  activity change, negative = inhibition: 3.6% (inactive)
[6]; [21]
  max response: 16.6%
[6]; [22]
  max response: 17.9%
[15]
  Potency: inactive
[16]
  Potency: inactive
[17]
  Potency: inactive
[18]
  Potency: inactive
[7]
  Potency: inactive
